Measured values reported in PubChem BioAssay (Tox21).
Unmarked numbers belong to inactive results. Records with an inconclusive call do not appear. Entries that show only a call come without a potency. Activity calls are given as the source filed them. Unless noted, calls follow the shape of the dose curve; as a rule, active = well fitted curve in the direction sought with a large enough effect in the repeat runs; inconclusive = weak or mixed curves; inactive = no such curve, though single readings can be large; an effect the other way counts as inactive or inconclusive.

How the values were obtained:
[1] = target: Luciferin 4-monooxygenase (Photinus pyralis) (UniProt P08659); experiment: qHTS assay to identify small molecule inhibitors of firefly luciferase (AID 1224835); also: nearly all actives have a fitted effect of over 25% in size; also: potency is read from the fitted curve at half-maximal effect
Chain of Luciferin 4-monooxygenase (Photinus pyralis) (P08659 whole entry, looked up): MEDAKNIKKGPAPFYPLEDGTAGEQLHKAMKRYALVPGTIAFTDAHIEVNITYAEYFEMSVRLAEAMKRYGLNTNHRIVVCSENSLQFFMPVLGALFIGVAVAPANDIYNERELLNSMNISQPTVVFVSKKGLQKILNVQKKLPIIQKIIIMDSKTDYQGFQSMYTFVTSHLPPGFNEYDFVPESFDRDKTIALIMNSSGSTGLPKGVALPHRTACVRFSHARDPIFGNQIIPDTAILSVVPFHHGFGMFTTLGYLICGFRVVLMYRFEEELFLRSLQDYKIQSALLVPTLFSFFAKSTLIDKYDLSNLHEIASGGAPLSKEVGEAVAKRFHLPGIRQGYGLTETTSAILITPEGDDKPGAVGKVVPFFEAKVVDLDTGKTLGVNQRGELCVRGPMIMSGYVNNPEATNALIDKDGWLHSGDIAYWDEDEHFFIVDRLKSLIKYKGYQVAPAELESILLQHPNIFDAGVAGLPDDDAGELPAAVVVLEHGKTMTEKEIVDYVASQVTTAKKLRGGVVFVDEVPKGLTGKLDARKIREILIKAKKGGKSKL
In short: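 Quantitative HTS format; KM concentrations of both substrates. Purified P. pyralis FLuc activity quantified from luminescence images.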

[2] = qHTS assay to identify small molecule agonists of the constitutive androstane receptor (CAR) signaling pathway - cell viability counter screen (AID 1224836); also: nearly all actives have a fitted effect of over 45% in size; also: potency is read from the fitted curve at half-maximal effect
In short: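 HepG2 cells stably carrying hCAR and a CYP2B6-2.2kb reporter; 15-concentration compounds plus PK11195 (final 0.75 uM), 23 hr at 37 C/5% CO2. Viability read by CellTiter-Fluor fluorescence.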

[3] = qHTS assay to identify small molecule antagonists of the constitutive androstane receptor (CAR) signaling pathway - cell viability counter screen (AID 1224837); also: nearly all actives have a fitted effect of over 45% in size; also: potency is read from the fitted curve at half-maximal effect
In short: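 Counter screen run in HepG2-CYP2B6-hCAR cells: 4 hr settle, compound titration (15 concentrations) with 50 nM CITCO, 23 hr at 37 C/5% CO2, CellTiter-Fluor fluorescence.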

[4] = target: Nuclear receptor subfamily 1 group I member 3 (Homo sapiens) (UniProt Q14994); experiment: qHTS assay to identify small molecule antagonists of the constitutive androstane receptor (CAR) signaling pathway (AID 1224838);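 also: HepG2 cells stably expressing hCAR with CYP2B6 luciferase reporter stimulated by CITCO; nearly all actives have a fitted effect of over 40% in size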; also: potency is read from the fitted curve at half-maximal effect
Chain of Nuclear receptor subfamily 1 group I member 3 (Homo sapiens) (Q14994 whole entry, looked up): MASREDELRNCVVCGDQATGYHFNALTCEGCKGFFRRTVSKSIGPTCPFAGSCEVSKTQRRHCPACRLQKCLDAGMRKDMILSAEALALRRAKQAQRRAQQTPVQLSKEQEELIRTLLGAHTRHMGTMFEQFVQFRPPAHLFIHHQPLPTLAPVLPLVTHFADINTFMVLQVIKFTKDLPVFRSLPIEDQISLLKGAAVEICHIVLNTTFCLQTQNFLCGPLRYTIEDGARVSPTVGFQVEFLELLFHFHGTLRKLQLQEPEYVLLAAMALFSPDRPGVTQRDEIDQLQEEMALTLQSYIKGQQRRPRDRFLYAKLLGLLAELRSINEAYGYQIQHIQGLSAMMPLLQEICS
In short: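 Cell line: HepG2 double-stable for hCAR and CYP2B6-2.2kb reporter. Agonist: CITCO, 50 nM final. Compounds: 15 concentrations, 24 h, 37 C. Detection: ONE-Glo luminescence.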

[5] = target: Nuclear receptor subfamily 1 group I member 3 (Homo sapiens) (UniProt Q14994); experiment: qHTS assay to identify small molecule agonists of the constitutive androstane receptor (CAR) signaling pathway (AID 1224839);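 also: HepG2 cells stably carrying human CAR and a CYP2B6 luciferase reporter; nearly all actives have a fitted effect of over 15% in size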
In short: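 HepG2 cells stably co-transfected with hCAR and a CYP2B6-2.2kb luciferase reporter; compounds at 15 concentrations with 0.75 uM PK11195 present. After 24 hr at 37 C, luciferase read by ONE-Glo luminescence.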

[6] = qHTS assay to identify small molecule antagonists of the estrogen related receptor signaling pathway with the pleiotropic PPARgamma coactivator (PGC) from Tox21 10K library - cell viability counter screen (AID 1224840; active = well fitted cell-killing curve with a large enough effect in the repeat runs, not every such curve was filed as active; also: nearly all actives have a fitted effect of over 40% in size; also: potency is read from the fitted curve at half-maximal effect)
In short: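 Following seeding of 2,000 PGC/ERR cells/well and 6 hours' incubation, test compounds were delivered in DMSO. The plates then sat 17.5 hours at 37 C before a fluorogenic live-cell protease reagent (CellTiter-Fluor) was read after 30 min.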

[7] = qHTS assay to identify small molecule agonists of the hypoxia (HIF-1) signaling pathway - cell viability counter screen (AID 1224844; calls by dose curve; also: nearly all actives have a fitted effect of over 50% in size; also: potency is read from the fitted curve at half-maximal effect)
In short: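 Cells (HRE-bla ME-180, 2,000 per well) sat 5 hrs at 37C, got compound for 17 hrs, were read for CCF4-AM FRET, and were finally lysed with CellTiter-Glo for a 30 min room-temperature luminescence read.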

[8] = qHTS assay to identify small molecule agonists of H2AX - cell viability counter screen (AID 1224847; calls by dose curve; also: nearly all actives have a fitted effect of over 30% in size; also: potency is read from the fitted curve at half-maximal effect)
In short: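 CHO-K1 cells plated overnight at 37C, then exposed 3 h at 37C to compounds at 15 concentrations (0.76% DMSO final). Viability by CellTiter-Glo luminescence after 30 min at room temperature.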

[9] = qHTS RealTime-Glo MT Cell Viability Assay in HepG2 cells - 24 hour (AID 1224867); also: nearly all actives have a fitted effect of over 50% in size; also: potency is read from the fitted curve at half-maximal effect
In short: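 HepG2 suspension premixed with RealTime-Glo reagents is plated at 600 cells per well and left 5 h at 37 C/5% CO2. Compounds in DMSO then go in, and bioluminescence reflecting viable cell number is recorded over 40 h.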

[10] = qHTS RealTime-Glo MT Cell Viability Assay in HEK293 cells - 32 hour (AID 1224868); also: nearly all actives have a fitted effect of over 50% in size; also: potency is read from the fitted curve at half-maximal effect
In short: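 Reads taken at 0, 8, 16, 24, 32 and 40 h from the same wells. HEK293 cells (600/well) carried RealTime-Glo reagents from seeding, with compound added after a 5 h settle at 37 C.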

[11] = qHTS RealTime-Glo MT Cell Viability Assay in HepG2 cells - 40 hour (AID 1224870); also: nearly all actives have a fitted effect of over 50% in size; also: potency is read from the fitted curve at half-maximal effect
In short: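 HepG2 cells mixed with RealTime-Glo MT reagents (NanoLuc plus cell-permeant prosubstrate) were seeded at 600 cells/well, incubated 5 h at 37 C/5% CO2, then pinned with compounds in DMSO; nonlytic luminescence tracked viability during 40 h treatment.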

[12] = target: Thyrotropin receptor (Homo sapiens) (UniProt P16473); experiment: qHTS assay to identify small molecule agonists of the thyroid stimulating hormone receptor (TSHR) signaling pathway (AID 1224843; calls by dose curve; also: nearly all actives have a fitted effect of over 45% in size; also: potency is read from the fitted curve at half-maximal effect)
Chain of Thyrotropin receptor (Homo sapiens) (P16473 whole entry, looked up): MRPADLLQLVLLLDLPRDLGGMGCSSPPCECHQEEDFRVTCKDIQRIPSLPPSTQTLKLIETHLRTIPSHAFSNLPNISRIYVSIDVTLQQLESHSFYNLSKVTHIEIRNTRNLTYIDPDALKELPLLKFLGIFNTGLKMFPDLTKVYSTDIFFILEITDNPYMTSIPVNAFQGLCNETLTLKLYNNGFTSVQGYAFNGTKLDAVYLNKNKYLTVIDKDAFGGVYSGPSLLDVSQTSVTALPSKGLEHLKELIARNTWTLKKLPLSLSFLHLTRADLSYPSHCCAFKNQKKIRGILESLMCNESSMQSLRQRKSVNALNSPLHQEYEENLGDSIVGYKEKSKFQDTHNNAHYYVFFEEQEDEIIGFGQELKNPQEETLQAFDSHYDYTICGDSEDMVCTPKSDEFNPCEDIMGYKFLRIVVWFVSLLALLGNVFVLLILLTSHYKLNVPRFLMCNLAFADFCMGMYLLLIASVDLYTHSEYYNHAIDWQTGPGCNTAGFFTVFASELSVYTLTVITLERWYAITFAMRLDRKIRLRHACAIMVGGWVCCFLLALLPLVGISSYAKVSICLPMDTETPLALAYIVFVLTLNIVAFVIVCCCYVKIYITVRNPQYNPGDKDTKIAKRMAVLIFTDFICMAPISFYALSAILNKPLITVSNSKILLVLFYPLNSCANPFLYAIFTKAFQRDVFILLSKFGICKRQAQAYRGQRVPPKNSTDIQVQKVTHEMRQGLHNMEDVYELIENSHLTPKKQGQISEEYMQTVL
In short: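 Cell line HEK293 with TSHR; density 800/well. Exposure 30 min RT. Readout HTRF cAMP (cAMP-d2/anti-cAMP-cryptate), 1 h RT before reading.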

[13] = A CellTox Green Cytotoxicity Assay to monitor cytotoxicity in HEK293 cells - 0 hour (AID 1224869); also: nearly all actives have a fitted effect of over 50% in size; also: potency is read from the fitted curve at half-maximal effect
In short: (§1)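 Fluorescence intensity, read at 0, 8, 16, 24, 32 and 40 h of compound treatment, reflected dye binding to DNA of dead HEK293 cells; compounds (23 nL, DMSO) were added 5 h after plating cells with reagent.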

[14] = A CellTox Green Cytotoxicity Assay to monitor cytotoxicity in HEK293 cells - 40 hour (AID 1224871); also: nearly all actives have a fitted effect of over 45% in size; also: potency is read from the fitted curve at half-maximal effect
In short: as §1

[15] = qHTS assay to identify small molecule agonists of the estrogen related receptor signaling pathway with the pleiotropic PPARgamma coactivator (PGC) from Tox21 10K library (AID 1224842); also: nearly all actives have a fitted effect of over 15% in size
In short: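 PGC/ERR reporter cells (NTP line) were seeded 2,000 per well, rested 6 h at 37 C/5% CO2, then pin-dosed with compounds in DMSO for 18 h at 37 C; luciferase read by One-Glo luminescence after 30 min at room temperature.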

[16] = qHTS assay to identify small molecule agonists of H2AX (AID 1224845; active = well fitted activation curve with a large enough effect in the signal ratio in the repeat runs, not every such curve was filed as active; the % refers to the signal ratio; also: potency is read from the fitted curve at half-maximal effect)
In short: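 Wild-type CHO-K1 cells plated overnight, then exposed 3 hr at 37C to compounds at 15 concentrations (0.76% DMSO). Lysed, then HTRF anti-pH2AX(S139)-cryptate/anti-H2AX-d2 detection after 24 hr at room temperature; emissions 665 and 620 nm.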

[17] = qHTS assay to identify small molecule antagonists of the estrogen related receptor (ERR) signaling pathway from Tox21 library (AID 1224848); also: nearly all actives have a fitted effect of over 50% in size; also: potency is read from the fitted curve at half-maximal effect
In short: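 Screening used an ERR reporter line supplied by NTP, exposed for 18 h at 37 C to library compounds delivered in DMSO. Signal was luciferase luminescence developed with ONE-Glo at room temperature for 30 min.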

[18] = qHTS assay to identify small molecule agonists of the estrogen related receptor (ERR) signaling pathway from Tox21 library (AID 1224849; calls by dose curve; also: nearly all actives have a fitted effect of over 15% in size); details: ERR reporter cell line, ONE-Glo luciferase, 18 h; at 92.4 µM (top of the series) unless noted
In short: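 Screening used an NTP-provided ERR luciferase cell line. Compounds in DMSO were added 6 h after seeding and left 18 h at 37 C before a 30 min ONE-Glo step and luminescence reading.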

[19] = qHTS assay to identify small molecule agonists of the hypoxia (HIF-1) signaling pathway (AID 1224846; active = well fitted activation curve with a large enough effect in the signal ratio in the repeat runs, not every such curve was filed as active; the % refers to the signal ratio)
In short: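 A low-serum medium (0.5% dialyzed FBS) holding 2,000 HRE-bla ME-180 cells per well is preincubated for 5 hrs, dosed with compounds by pintool, and kept a further 17 hrs at 37C, 5% CO2 before CCF4-AM FRET detection of beta-lactamase.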

[20] = qHTS assay to identify small molecule antagonists of the estrogen related receptor signaling pathway with the pleiotropic PPARgamma coactivator (PGC) from Tox21 10K library (AID 1224841; call rule not given here; also: potency is read from the fitted curve at half-maximal effect)
In short: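 qHTS antagonist format: PGC/ERR cells, 2k/well, compound in DMSO by pin transfer after 6 h attachment, 18 h treatment at 37 C, One-Glo luminescence read at 30 min.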

Compound | Potency [1] | Potency [2] | Potency [3] | Potency [4] | Potency [5] | Potency [6] | Potency [7] | Potency [8] | Potency [9] | Potency [10] | Potency [11] | Potency [12] | Potency [13] | Potency [14] | Potency [15] | Potency [16] | Potency [17] | activity change, positive = activation [18] | outcome [19] | Potency [20]
O=[N+]([O-])c1ccc2ccc3cccc4ccc1c2c34 | inactive | inactive | inactive | 4.85 µM (active) | inactive | inactive | 34.7 µM (active) | inactive | inactive | inactive | inactive |  |  |  |  |  |  |  |  | 
[Cl][Sb]([Cl])[Cl] | inactive | inactive | inactive | inactive | inactive |  |  | inactive | inactive |  | inactive | inactive | inactive | 24.5 µM (active) |  |  |  |  |  | 
CC1CCC(C(C)C)C(OC(=O)c2ccccc2N)C1 (stereo unspecified) | inactive | inactive | inactive | inactive |  |  | 38.4 µM (active) | 88.5 µM (active) | inactive |  | inactive | inactive | inactive | 27.2 µM (active) | inactive | 88.5 µM (active) | 53.7 µM (active) | -55.4% |  | 
S=C(SSC(=S)N1CCCCC1)N1CCCCC1 | 1.74 µM (active) | 0.841 µM (active) | 0.335 µM (active) | 0.376 µM (active) | inactive |  | 0.338 µM (active) |  |  | 15.1 µM (active) | 0.213 µM (active) | inactive | inactive | 0.151 µM (active) | inactive |  | 0.473 µM (active) | -70.7% [at 42.5 µM] |  | 
CN(C)S(=O)(=O)N(SC(F)(Cl)Cl)c1ccccc1 | 35.6 µM (active) | 30.6 µM (active) | 27.3 µM (active) | 21.7 µM (active) | inactive | 24.3 µM (active) | 19.5 µM (active) | 89.8 µM (active) | 11 µM (active) | 3.89 µM (active) | 9.77 µM (active) |  | inactive | 3.09 µM (active) |  |  |  |  |  | 
C[C@]12CC[C@H]3[C@@H](CCC4=CC(=O)CC[C@@]43C)[C@@H]1CC[C@@H]2O | inactive | inactive | inactive | inactive | inactive | inactive | inactive | inactive | inactive | 48.6 µM (active) | inactive |  | inactive |  |  |  |  |  |  | 
CCCCN(CCCC)C(=S)[S-].CCCCN(CCCC)C(=S)[S-].[Zn+2] | inactive | 21.7 µM (active) | 21.7 µM (active) |  |  | 13.7 µM (active) | 15.5 µM (active) | 80 µM (active) | 34.7 µM (active) | 11 µM (active) | 24.5 µM (active) |  | inactive | 15.5 µM (active) |  | inactive | 12.2 µM (active) | -74.5% |  | 
N#CCCO | inactive | inactive | inactive |  |  | inactive | inactive | inactive | inactive | inactive | inactive |  | inactive | inactive |  | inactive |  |  | inactive | 
ClC1=C(Cl)[C@]2(Cl)[C@@H]3[C@@H]4C[C@@H]([C@H]5O[C@@H]45)[C@@H]3[C@@]1(Cl)C2(Cl)Cl | inactive | inactive | inactive |  |  | 61.1 µM (active) |  | 50.5 µM (active) | 43.6 µM (active) | 21.9 µM (active) |  | 1.93 µM (active) | 43.6 µM (active) | 51.9 µM (active) | inactive | 17.9 µM (active) | 43.3 µM (active) | -52.1% |  | 61.1 µM (active)
CC(=[OH+])/C=C(/C)[O-].CC(=[OH+])/C=C(\C)[O-].CC(=[OH+])/C=C(\C)[O-].[Al] | 71 µM (active) | inactive | inactive |  |  | inactive | inactive | inactive | inactive | inactive | inactive |  | inactive |  |  | inactive |  |  | inactive | 
CCC(C)c1cc(C(C)(C)C)cc(-n2nc3ccccc3n2)c1O (stereo unspecified) | inactive | inactive | inactive |  |  | inactive | 19 µM (active) | inactive | inactive |  |  |  | inactive | inactive | inactive | inactive | inactive | -0.703% [at 42.5 µM] | inactive | inactive
CC(C)[C@H](C(=O)O[C@H](C#N)c1cccc(Oc2ccccc2)c1)c1ccc(Cl)cc1 | inactive | inactive | inactive |  |  | inactive | inactive | inactive | inactive |  | inactive |  | inactive |  |  | inactive |  |  |  | 
CCOCCOC(C)=O | inactive | inactive | inactive |  |  | inactive | inactive | inactive | inactive | inactive | inactive | inactive | inactive | inactive | inactive | inactive | inactive |  | inactive | 
